# Experimental data as given in PubChem BioAssay (NCATS).
# “And” between values parts separate entries of the source, which are not always exact repeats. Identical values can stand only once. Inconclusive results are not listed. Where a call stands in place of a potency, no number is given. The source made the active and inactive calls. Unless noted, calls follow the shape of the full dose curve.
# Assays:
# [1] = target: Glucocorticoid receptor (Homo sapiens) (UniProt P04150); assay: qHTS assay for small molecule antagonists of glucocorticoid receptor signaling (AID 588533; active = well fitted inhibition curve with a large enough effect in the signal ratio, with a control signal flat, not every such curve was filed as active; the % refers to the signal ratio;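 also: cells stimulated with 2 nM dexamethasone as agonist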; also: potency is read from the fitted curve at half-maximal effect)
# Chain of Glucocorticoid receptor (Homo sapiens) (P04150 whole entry, looked up): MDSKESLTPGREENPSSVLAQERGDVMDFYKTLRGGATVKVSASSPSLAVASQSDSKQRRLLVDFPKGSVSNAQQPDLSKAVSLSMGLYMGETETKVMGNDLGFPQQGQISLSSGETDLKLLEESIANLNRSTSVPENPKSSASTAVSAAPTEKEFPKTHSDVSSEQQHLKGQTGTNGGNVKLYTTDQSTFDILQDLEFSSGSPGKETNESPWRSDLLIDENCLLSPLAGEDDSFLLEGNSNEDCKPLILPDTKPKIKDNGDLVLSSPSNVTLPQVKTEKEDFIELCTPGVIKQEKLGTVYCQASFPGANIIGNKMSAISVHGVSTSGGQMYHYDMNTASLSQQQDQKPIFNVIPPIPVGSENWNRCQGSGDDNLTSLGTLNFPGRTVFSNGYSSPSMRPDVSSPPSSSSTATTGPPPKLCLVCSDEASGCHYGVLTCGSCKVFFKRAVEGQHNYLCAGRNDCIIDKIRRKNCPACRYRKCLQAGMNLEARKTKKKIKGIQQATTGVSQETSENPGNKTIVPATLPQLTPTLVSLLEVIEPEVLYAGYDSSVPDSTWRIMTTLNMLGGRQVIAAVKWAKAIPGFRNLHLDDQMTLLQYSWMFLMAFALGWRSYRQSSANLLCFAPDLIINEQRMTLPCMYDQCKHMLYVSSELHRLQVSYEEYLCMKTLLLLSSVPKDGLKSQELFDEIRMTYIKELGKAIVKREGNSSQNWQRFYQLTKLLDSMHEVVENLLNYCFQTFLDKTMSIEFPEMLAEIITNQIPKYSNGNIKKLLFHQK
# Outline: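 Antagonist-mode qHTS: compound titrations added to GRE-bla HeLa cells, then dexamethasone 2 nM final; 18 h, 37 C. CCF4 FRET fluorescence normalized to dexamethasone and DMSO; IC50 from Hill fit.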
# [2] = qHTS assay for small molecule antagonists of peroxisome proliferator-activated receptor delta signaling (AID 588535; active = well fitted inhibition curve with a large enough effect in the signal ratio, with a control signal flat, not every such curve was filed as active; the % refers to the signal ratio;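 as to max response: cells co-treated with a PPAR-delta agonist as stimulator during compound exposure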); details: HEK293T PPARd-UAS-bla, beta-lactamase FRET ratio, 18 h; 460 nm channel
# Outline: (§1)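 HEK293T PPAR-delta-UAS-bla cells, 4000/well, 2% charcoal/dextran FBS; 5 h 37 C; cpd titration; 18 h 37 C; CCF4 2 h RT; FI 460/530 nm; Hill fit → IC50, efficacy.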
# [3] = target: Peroxisome proliferator-activated receptor delta (Homo sapiens) (UniProt Q03181); assay: as above
# Chain of Peroxisome proliferator-activated receptor delta (Homo sapiens) (Q03181 whole entry, looked up): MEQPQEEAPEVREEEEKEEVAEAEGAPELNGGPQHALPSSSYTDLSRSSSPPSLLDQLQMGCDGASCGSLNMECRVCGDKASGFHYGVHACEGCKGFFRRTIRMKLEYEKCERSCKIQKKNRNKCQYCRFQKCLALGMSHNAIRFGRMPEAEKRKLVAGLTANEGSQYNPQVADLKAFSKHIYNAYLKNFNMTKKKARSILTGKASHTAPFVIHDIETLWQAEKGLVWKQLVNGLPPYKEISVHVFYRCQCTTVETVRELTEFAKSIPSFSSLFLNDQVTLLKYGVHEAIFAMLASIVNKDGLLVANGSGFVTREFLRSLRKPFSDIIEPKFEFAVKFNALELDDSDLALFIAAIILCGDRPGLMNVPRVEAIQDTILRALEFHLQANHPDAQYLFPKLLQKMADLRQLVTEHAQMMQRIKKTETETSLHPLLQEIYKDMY
# Outline: as §1
# [4] = target: Peroxisome proliferator-activated receptor gamma (Homo sapiens) (UniProt P37231); assay: qHTS assay for small molecule agonists of peroxisome proliferator-activated receptor gamma signaling (AID 588536; active = well fitted curve in the direction sought with a large enough effect in the signal ratio, with a control signal flat, not every such curve was filed as active; the % refers to the signal ratio)
# Chain of Peroxisome proliferator-activated receptor gamma (Homo sapiens) (P37231 whole entry, looked up): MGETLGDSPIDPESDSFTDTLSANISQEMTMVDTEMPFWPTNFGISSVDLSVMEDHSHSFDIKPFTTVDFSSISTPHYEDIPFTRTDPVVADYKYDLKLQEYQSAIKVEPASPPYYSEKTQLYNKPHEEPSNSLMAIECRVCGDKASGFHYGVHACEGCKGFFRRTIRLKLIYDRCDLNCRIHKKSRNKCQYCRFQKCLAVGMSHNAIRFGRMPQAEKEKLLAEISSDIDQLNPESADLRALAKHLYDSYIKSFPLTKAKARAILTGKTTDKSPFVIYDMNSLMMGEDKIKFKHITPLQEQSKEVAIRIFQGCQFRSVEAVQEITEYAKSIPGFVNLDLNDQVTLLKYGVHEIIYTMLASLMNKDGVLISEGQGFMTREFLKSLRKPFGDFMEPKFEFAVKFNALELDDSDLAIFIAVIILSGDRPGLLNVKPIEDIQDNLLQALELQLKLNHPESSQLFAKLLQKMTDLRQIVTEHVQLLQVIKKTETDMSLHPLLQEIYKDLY
# Outline: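 PPAR-gamma-UAS-bla HEK293 cells in medium with 1% charcoal/dextran-treated FBS were exposed to compounds for 16 h at 37 C. Beta-lactamase activity was read with CCF4 substrate (405 nm excitation, 460/530 nm emission).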
# [5] = target: Peroxisome proliferator-activated receptor gamma (Homo sapiens) (UniProt P37231); assay: qHTS assay for small molecule antagonists of peroxisome proliferator-activated receptor gamma signaling (AID 588537; active = well fitted inhibition curve with a large enough effect in the signal ratio, with a control signal flat, not every such curve was filed as active; the % refers to the signal ratio;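 also: reporter cells co-stimulated with 50 nM rosiglitazone agonist during compound treatment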)
# Outline: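 Antagonist mode, beta-lactamase reporter in HEK293; charcoal/dextran FBS 1%; 3000 cells/well, 37 C 6-6.5 h; cpd titration + rosiglitazone 50 nM final, 16 h 37 C; CCF4, 2 h RT; 460/530 nm; Hill fit → IC50, efficacy.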
# [6] = target: Vitamin D3 receptor (Homo sapiens) (UniProt P11473); assay: qHTS assay for small molecule agonists of vitamin D receptor signaling (AID 588543)
# Chain of Vitamin D3 receptor (Homo sapiens) (P11473 whole entry, looked up): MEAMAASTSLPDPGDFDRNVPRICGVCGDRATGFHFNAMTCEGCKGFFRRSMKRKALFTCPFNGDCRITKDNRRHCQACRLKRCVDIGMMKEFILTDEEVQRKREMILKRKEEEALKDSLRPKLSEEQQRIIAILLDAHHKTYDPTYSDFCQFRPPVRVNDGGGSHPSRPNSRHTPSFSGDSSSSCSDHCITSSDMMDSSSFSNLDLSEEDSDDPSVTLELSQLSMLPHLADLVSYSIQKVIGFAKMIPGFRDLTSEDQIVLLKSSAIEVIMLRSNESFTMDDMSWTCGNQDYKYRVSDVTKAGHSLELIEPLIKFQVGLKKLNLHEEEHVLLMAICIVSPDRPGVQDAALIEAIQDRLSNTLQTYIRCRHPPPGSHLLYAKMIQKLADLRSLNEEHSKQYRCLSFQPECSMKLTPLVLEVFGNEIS
# Outline: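 Agonist-mode beta-lactamase reporter: HEK293T VDR-UAS-bla cells in charcoal-stripped 2% FBS, compound series 16 h 37 C, CCF4 2 h RT. EC50 from Hill fit, scaled against DMSO and 50 nM calcitriol control.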
# [7] = qHTS assay for small molecule agonists of retinoid X receptor alpha signaling (AID 588544); details: HEK293T RXRa-UAS-bla, beta-lactamase reporter, 18 h; 530 nm emission
# [8] = target: Retinoic acid receptor RXR-alpha (Homo sapiens) (UniProt P19793); assay: as above
# Chain of Retinoic acid receptor RXR-alpha (Homo sapiens) (P19793 whole entry, looked up): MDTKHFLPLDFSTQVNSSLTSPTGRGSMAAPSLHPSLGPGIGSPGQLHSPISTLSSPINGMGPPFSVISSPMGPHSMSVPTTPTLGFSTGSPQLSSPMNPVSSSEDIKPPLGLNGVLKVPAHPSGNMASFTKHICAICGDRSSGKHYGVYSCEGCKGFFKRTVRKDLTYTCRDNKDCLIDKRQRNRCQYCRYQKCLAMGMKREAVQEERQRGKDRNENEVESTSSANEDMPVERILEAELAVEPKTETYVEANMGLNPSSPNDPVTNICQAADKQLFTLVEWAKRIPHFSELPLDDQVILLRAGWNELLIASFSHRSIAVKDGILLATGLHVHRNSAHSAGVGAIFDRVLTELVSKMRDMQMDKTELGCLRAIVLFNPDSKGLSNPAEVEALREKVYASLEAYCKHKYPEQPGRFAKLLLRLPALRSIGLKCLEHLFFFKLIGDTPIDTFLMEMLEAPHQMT
# [9] = target: Peroxisome proliferator-activated receptor delta (Homo sapiens) (UniProt Q03181); assay: qHTS assay for small molecule agonists of peroxisome proliferator-activated receptor delta signaling (AID 588534)
# Outline: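 Cells carrying a PPAR-delta beta-lactamase reporter were treated with compounds for 18 h at 37 °C in agonist mode. CCF4 fluorescence was read after 2 h; EC50 and efficacy from Hill fits.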
# [10] = target: Vitamin D3 receptor (Homo sapiens) (UniProt P11473); assay: qHTS assay for small molecule antagonists of vitamin D receptor signaling (AID 588541);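 also: receptor activated by calcitriol during compound treatment; series mostly up to about 77 µM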
# Outline: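 Antagonist-mode beta-lactamase reporter assay: HEK293T VDR-UAS-bla cells were exposed to titrated compound alongside 1-alpha,25-dihydroxyvitamin D3 at 3 nM final for 16 h. Values were normalized to the 50 nM agonist control and DMSO basal, with IC50 and efficacy from Hill equation fits.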
smiles,measurement,setting,value
Nc1ccccc1,Potency,[1],inactive
same,max response,[2],1.43%
same,outcome,[3],inactive
same,outcome,[4],inactive
same,outcome,[5],inactive
same,outcome,[6],inactive
same,max response,[7],9.36%
same,Potency,[8],inactive
NC(=O)c1ccccc1O,outcome,[9],inactive
O=C(O)Cc1cccc2ccccc12,outcome,[9],inactive
CC(O)CN(CCN(CC(C)O)CC(C)O)CC(C)O (centres undefined),outcome,[9],inactive
COc1cc(OC)c(OC)cc1C=O,Potency,[1],inactive
same,outcome,[4],inactive
same,Potency,[10],inactive
same,outcome,[6],inactive
C[C@]12CCC(=O)C=C1CC[C@@H]1[C@@H]2CC[C@@]2(C)[C@H]1CC[C@]2(C)O,Potency,[1],15.8 µM (active)
same,outcome,[6],inactive
same,max response,[7],-11.4%
same,Potency,[8],inactive
CC12CCC(CC1)C(C)(C)O2,outcome,[9],inactive
CCCCCCCCCCCCCCCC(=O)OC(C)C,outcome,[9],inactive
CC(=O)NS(=O)(=O)c1ccc(N)cc1,outcome,[9],inactive
CC(O)C(=O)O (centres undefined),outcome,[9],inactive
COP(=S)(OC)Oc1ccc(SC)c(C)c1,Potency,[1],inactive
same,max response,[2],3.56%
same,outcome,[3],inactive
same,outcome,[4],inactive
same,outcome,[5],inactive
same,Potency,[10],inactive
same,outcome,[6],inactive
same,max response,[7],-8.01% and -11.8%
same,Potency,[8],inactive
CCOC(=O)c1ccc(O)cc1,outcome,[9],inactive
CC1(C)C(C=C(Cl)Cl)C1C(=O)OC(C#N)c1cccc(Oc2ccccc2)c1 (centres undefined),Potency,[1],inactive
same,outcome,[5],inactive
same,outcome,[6],inactive
same,max response,[7],0.437%
same,Potency,[8],inactive
O=c1[nH]cnc2[nH]ncc12,outcome,[9],inactive
O=C(O)CCCCC(=O)O,outcome,[9],inactive
CO/N=C(/C(=O)N[C@@H]1C(=O)N2C(C(=O)O)=C(COC(N)=O)CS[C@H]12)c1ccco1,outcome,[9],inactive
COc1ccc(C(=O)c2ccccc2)c(O)c1,outcome,[9],inactive
Clc1ccc(C(c2ccc(Cl)cc2)C(Cl)(Cl)Cl)cc1,Potency,[1],inactive
same,outcome,[9],inactive
same,max response,[2],-51.4%
same,outcome,[3],inactive
same,outcome,[5],inactive
same,Potency,[10],inactive
same,outcome,[6],inactive
